Records with an inconclusive call do not appear. Active and inactive are the calls of the source. Calls follow the shape of the dose curve; as a rule, active = well fitted curve in the direction sought with a large enough effect; inconclusive = small, poorly fitted or top-dose-only effect, or another doubt; inactive = no such curve, though single readings can be large; an effect the other way counts as inactive or inconclusive.
What was measured:
[1] = P-glycoprotein substrates identified in KB-8-5-11 adenocarcinoma cell line, qHTS therapeutic library screen (AID 1346987); also: potency is read from the fitted curve at half-maximal effect; nearly all actives have a fitted effect of over 65% in size
Method in brief: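 In this qHTS, P-gp-rich KB-8-5-11 cells received library compounds across a concentration range. Viability was quantified by luminescence after 72 h at 37 degree C.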

[2] = Primary qHTS for inhibitors of nuclear receptor binding SET domain protein 2 (NSD2) in an isogenic RCH-ACV NSD2 p.E1099K mutant (9B) (AID 1645876); also: potency is read from the fitted curve at half-maximal effect; nearly all actives have a fitted effect of over 70% in size
[3] = Primary qHTS for inhibitors of nuclear receptor binding SET domain protein 2 (NSD2) in an RCH-ACV wild type WT cells (2C) (AID 1645877); also: potency is read from the fitted curve at half-maximal effect; nearly all actives have a fitted effect of over 70% in size
[4] = target: Glutathione peroxidase 1 (Homo sapiens) (UniProt P07203); assay: Primary qHTS Assay for Inhibitors of Recombinant Selenoprotein Glutathione Peroxidase 1 (GPX1) (AID 1845191); also: nearly all actives have a fitted effect of over 65% in size
Glutathione peroxidase 1 (Homo sapiens), sequence (P07203 whole entry, looked up): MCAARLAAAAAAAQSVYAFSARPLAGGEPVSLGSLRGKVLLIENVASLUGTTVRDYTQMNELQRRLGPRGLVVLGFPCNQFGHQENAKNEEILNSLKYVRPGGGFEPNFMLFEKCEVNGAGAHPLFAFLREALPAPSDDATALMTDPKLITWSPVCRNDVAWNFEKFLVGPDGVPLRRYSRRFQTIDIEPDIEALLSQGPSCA
Method in brief: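 NADPH consumption tracked by fluorescence at 340/450 nm between t=0 and t=15 min, room temperature. Final mix: 10 nM GPX1, 100 nM glutathione reductase, 1 mM GSH, 0.5 mM NADPH, 0.5 mM cumene hydroperoxide, 0.01% BSA; 30 min compound–enzyme preincubation.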

CC/C(=C(/CC)c1ccc(O)c(CN(CC)CC)c1)c1ccc(O)c(CN(CC)CC)c1
Potency [1]: 14.6 µM (active)
Potency [2]: 9.2 µM (active)
Potency [3]: 16.4 µM (active)
Potency [4]: inactive
